# Where “and” joins values, the source holds several entries; their conditions need not be identical. Equal entries are not always repeated. The panel holds about 83,000 compounds, 20% with a hit somewhere; the sample as a whole holds those more often.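 96-well plates, one dose, 48 hours. Percent growth reported; active if below 10.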 Calls of active or inactive are those of the source.
# System: SF-268 CNS
# Assay: NCI-60 one-dose screen, 48 h (100 = growth as untreated, 0 = no growth, -100 = all killed)
# Conditions: 10 µM unless noted
row,Compound,growth
1,CN(Cc1ccccc1)c1nc(Cl)c(C2CC(c3ccc(F)cc3)=NN2C=O)s1 (stereo unspecified),91.2% (inactive)
2,CCOC(=O)c1ccc(Nc2ncnc3c2cnn3-c2cccc(F)c2)cc1,94.2% (inactive)
3,Cc1ccc2nc3ccccc3c(NCc3ccc(Cl)cc3)c2c1,79.1% (inactive)
4,O=S(=O)(Nc1cc(Sc2cccc3cccnc23)c(O)c2ccccc12)c1ccc(F)cc1,8.15% (active)
5,CCCCC1COc2cccc3c2N1C=C/C3=C\C(=O)N(C)c1cccc(Cl)c1 (stereo unspecified),97.9% (inactive)
6,Cc1ccc(-c2nc3nc(-c4ccc(Cl)cc4)nc(N4CCCNCC4)c3o2)cc1,97% (inactive)
7,COc1cc(NS(=O)(=O)C(C)C)cc(-c2cc(-c3ccc(N4CCNCC4)cc3)cnc2N)c1,70.3% (inactive)
8,COCCn1cc(-c2csc(-c3cn(C)c4ccc(F)cc34)n2)c2cccnc21,77.2% (inactive)
9,COc1ccc(NC(=O)Nc2ccccc2CNc2nc(Nc3ccc(OCCN4CCCC4)cc3)ncc2Cl)cc1,35.8% (inactive)
10,COc1cc(CNC(=O)CCCC/C=C/C(C)C)ccc1O,84.9% (inactive) and 91.6% (inactive)
11,CC(Sc1ccccc1)C(=O)O (stereo unspecified),105% (inactive)
12,Cc1ccc(-c2nc3nc(-c4ccccc4)nc(N4CCCNCC4)c3o2)cc1,-26.3% (active)
13,CCCCn1c(C(=O)c2c[nH]c3ccccc23)n[nH]c1=S,96.9% (inactive)
14,O=C1C(=C(O)c2ccccc2)C(=O)c2ccccc21,95.2% (inactive)
15,COc1ccc(-c2c[nH]c(C(=O)O)c2-c2cc(OC)c(OC)c(OC)c2)cc1,64.9% (inactive)
16,O=C(Nc1ccc2ccccc2c1)c1cc2ccccc2cc1O,7.54% (active)
17,N=C(N)SCc1c2ccccc2c(CSC(=N)N)c2ccccc12,55.5% (inactive)
18,NNCCc1ccccc1,108% (inactive) and 96.1% (inactive)
19,Brc1ccc(/C=C(/C2=NCCN2)n2ccc3ccccc32)cc1,77.7% (inactive)

row,Compound,growth
1,C=C(c1ccc(C(=O)O)cc1)c1cc2c(cc1C)C(C)(C)CCC2(C)C,90.2% (inactive) and 75.4% (inactive)
2,N=C(N)c1ccc(-c2ccc(-c3ccc(Cl)c(Cl)c3)s2)cc1,56.2% (inactive)
3,C=C(CN1CC=CCC1)[C@@H]1CC[C@]2(COC(C)=O)CC[C@]3(C)[C@H](CC[C@@H]4[C@@]5(C)CC[C@H](O)C(C)(C)[C@@H]5CC[C@]43C)[C@@H]12,106% (inactive)
4,O=[N+]([O-])c1cc(C(F)(F)F)ccc1Sc1ccc(C(F)(F)F)cc1[N+](=O)[O-],63% (inactive)
5,CCn1cc(C(=O)NN=C2CCCC2)c(=O)c2ccc(C)nc21,93.4% (inactive)
6,O=C(Nc1ccc(Cl)c(Cl)c1)Nc1ccc(Cl)c(Cl)c1,-80.7% (active) and 31.9% (inactive)
7,Cn1c(=O)c2c(nc(Nc3cc(=O)[nH]c(=O)[nH]3)n2Cc2ccccc2)n(C)c1=O,24.9% (inactive)
8,CCOC(=O)c1c(-c2ccc(OC)cc2)c(C#N)c2c(C#N)c(N)nn2c1N,40.2% (inactive)
9,COc1cc(/C=N/NC(=O)CCN2c3ccccc3Sc3ccccc32)cc(OC)c1OC,93.8% (inactive)
10,O/N=C(/c1ccccc1)c1ccc2c3c(cccc13)CC2,105% (inactive) and 94.6% (inactive)
11,COc1cc(-c2nc3occn3c2-c2ccnc(NCCCNS(=O)(=O)c3ccc(O)cc3)n2)ccc1F,110% (inactive)
12,CN(C)c1ccc2nc3ccc(=O)cc-3sc2c1,52.9% (inactive) and 63% (inactive)
13,ON=C1CCCCCCCC1,99.8% (inactive) and 96.9% (inactive)
14,[Cu+].[NH-][C@H]1C[N-]C(=O)[C@H]([C@H]2CCN=C(N)N2)[N-]C(=O)/C(=C\NC(N)=O)[N-]C(=O)[C@H](CNC(=O)C[C@@H](N)CCCN)[N-]C(=O)[C@H](CO)[N-]C1=O,107% (inactive)
15,CC(C)=CCc1cc(O)c(O)c2oc3cc(O)cc(O)c3c(=O)c12,49.7% (inactive)
16,Cc1ccc(S(=O)(=O)OC[C@@]2(C)CC[C@]3(C)CC[C@]4(C)C(=CC[C@@H]5[C@@]6(C)CCCNC(C)(C)[C@@H]6CC[C@]54C)[C@@H]3C2)cc1,-55.2% (active)
17,COc1cc(C=O)ccc1Oc1ccc([N+](=O)[O-])cc1[N+](=O)[O-],102% (inactive)
18,COc1cc2ncnc(Nc3ccc(F)c(Cl)c3)c2cc1OCC(=O)N1CCCCC1,80% (inactive)
19,CCN1C(=S)N(CC)C2C1NC(=S)N2/N=C/C=C/c1ccccc1 (stereo unspecified),55.6% (inactive)

# System: SF-295 CNS
# Assay: as above
# Conditions: 10 µM unless noted
row,Compound,growth
1,CN(Cc1ccccc1)c1nc(Cl)c(C2CC(c3ccc(F)cc3)=NN2C=O)s1 (stereo unspecified),92.2% (inactive)
2,CCOC(=O)c1ccc(Nc2ncnc3c2cnn3-c2cccc(F)c2)cc1,100% (inactive)
3,Cc1ccc2nc3ccccc3c(NCc3ccc(Cl)cc3)c2c1,43.7% (inactive)
4,O=S(=O)(Nc1cc(Sc2cccc3cccnc23)c(O)c2ccccc12)c1ccc(F)cc1,22.1% (inactive)
5,CCCCC1COc2cccc3c2N1C=C/C3=C\C(=O)N(C)c1cccc(Cl)c1 (stereo unspecified),97.6% (inactive)
6,Cc1ccc(-c2nc3nc(-c4ccc(Cl)cc4)nc(N4CCCNCC4)c3o2)cc1,85.3% (inactive)
7,COc1cc(NS(=O)(=O)C(C)C)cc(-c2cc(-c3ccc(N4CCNCC4)cc3)cnc2N)c1,91.7% (inactive)
8,COCCn1cc(-c2csc(-c3cn(C)c4ccc(F)cc34)n2)c2cccnc21,73.7% (inactive)
9,COc1ccc(NC(=O)Nc2ccccc2CNc2nc(Nc3ccc(OCCN4CCCC4)cc3)ncc2Cl)cc1,11.1% (inactive)
10,COc1cc(CNC(=O)CCCC/C=C/C(C)C)ccc1O,128% (inactive) and 107% (inactive)
11,CC(Sc1ccccc1)C(=O)O (stereo unspecified),91.8% (inactive)
12,Cc1ccc(-c2nc3nc(-c4ccccc4)nc(N4CCCNCC4)c3o2)cc1,-87.3% (active)
13,CCCCn1c(C(=O)c2c[nH]c3ccccc23)n[nH]c1=S,103% (inactive)
14,O=C1C(=C(O)c2ccccc2)C(=O)c2ccccc21,105% (inactive)
15,COc1ccc(-c2c[nH]c(C(=O)O)c2-c2cc(OC)c(OC)c(OC)c2)cc1,23.6% (inactive)
16,O=C(Nc1ccc2ccccc2c1)c1cc2ccccc2cc1O,128% (inactive)
17,N=C(N)SCc1c2ccccc2c(CSC(=N)N)c2ccccc12,66.7% (inactive)
18,NNCCc1ccccc1,106% (inactive) and 92% (inactive)
19,Brc1ccc(/C=C(/C2=NCCN2)n2ccc3ccccc32)cc1,85.1% (inactive)

row,Compound,growth
1,C=C(c1ccc(C(=O)O)cc1)c1cc2c(cc1C)C(C)(C)CCC2(C)C,38.5% (inactive) and 48.8% (inactive)
2,N=C(N)c1ccc(-c2ccc(-c3ccc(Cl)c(Cl)c3)s2)cc1,35.5% (inactive)
3,C=C(CN1CC=CCC1)[C@@H]1CC[C@]2(COC(C)=O)CC[C@]3(C)[C@H](CC[C@@H]4[C@@]5(C)CC[C@H](O)C(C)(C)[C@@H]5CC[C@]43C)[C@@H]12,105% (inactive)
4,O=[N+]([O-])c1cc(C(F)(F)F)ccc1Sc1ccc(C(F)(F)F)cc1[N+](=O)[O-],106% (inactive)
5,CCn1cc(C(=O)NN=C2CCCC2)c(=O)c2ccc(C)nc21,92.8% (inactive)
6,O=C(Nc1ccc(Cl)c(Cl)c1)Nc1ccc(Cl)c(Cl)c1,-11.8% (active)
7,Cn1c(=O)c2c(nc(Nc3cc(=O)[nH]c(=O)[nH]3)n2Cc2ccccc2)n(C)c1=O,101% (inactive)
8,CCOC(=O)c1c(-c2ccc(OC)cc2)c(C#N)c2c(C#N)c(N)nn2c1N,28.2% (inactive)
9,COc1cc(/C=N/NC(=O)CCN2c3ccccc3Sc3ccccc32)cc(OC)c1OC,74.3% (inactive)
10,O/N=C(/c1ccccc1)c1ccc2c3c(cccc13)CC2,82.1% (inactive) and 83.3% (inactive)
11,COc1cc(-c2nc3occn3c2-c2ccnc(NCCCNS(=O)(=O)c3ccc(O)cc3)n2)ccc1F,91.6% (inactive)
12,CN(C)c1ccc2nc3ccc(=O)cc-3sc2c1,6.09% (active) and -15.3% (active)
13,ON=C1CCCCCCCC1,105% (inactive) and 103% (inactive)
14,[Cu+].[NH-][C@H]1C[N-]C(=O)[C@H]([C@H]2CCN=C(N)N2)[N-]C(=O)/C(=C\NC(N)=O)[N-]C(=O)[C@H](CNC(=O)C[C@@H](N)CCCN)[N-]C(=O)[C@H](CO)[N-]C1=O,99.6% (inactive)
15,CC(C)=CCc1cc(O)c(O)c2oc3cc(O)cc(O)c3c(=O)c12,77.9% (inactive)
16,Cc1ccc(S(=O)(=O)OC[C@@]2(C)CC[C@]3(C)CC[C@]4(C)C(=CC[C@@H]5[C@@]6(C)CCCNC(C)(C)[C@@H]6CC[C@]54C)[C@@H]3C2)cc1,85.6% (inactive)
17,COc1cc(C=O)ccc1Oc1ccc([N+](=O)[O-])cc1[N+](=O)[O-],108% (inactive)
18,COc1cc2ncnc(Nc3ccc(F)c(Cl)c3)c2cc1OCC(=O)N1CCCCC1,92.1% (inactive)
19,CCN1C(=S)N(CC)C2C1NC(=S)N2/N=C/C=C/c1ccccc1 (stereo unspecified),19.6% (inactive)
